Read-outs that look alike come from different tables or passages of the source.

For one experiment, the system named is AAK1. The note with it: n = 1.
In a further experiment the test system is ABL1-nonphosphorylated. To be noted: n = 1.
In another experiment the test system is ABL1-phosphorylated. The note with it: n = 1.
The next experiment deals with ABL2. To be noted: concentration: 1 μM, replicates: in singlicate; n = 1.
A further experiment has as its system ACVR1B. To be noted: concentration: 1 μM, replicates: in singlicate; n = 1.
A further experiment concerns ACVR1. To be noted: concentration: 1 μM, replicates: in singlicate; n = 1.
For a further experiment, the system named is ACVR2A. The note with it: concentration: 1 μM, replicates: in singlicate; n = 1.
Another experiment concerns ACVR2B. The note with it: concentration: 1 μM, replicates: in singlicate; n = 1.
In the next experiment the test system is ACVRL1. To be noted: concentration: 1 μM, replicates: in singlicate; n = 1.
Another experiment has as its system T1, ADCK3.
T1 construct: gene CABC1
To be noted: concentration: 1 μM, replicates: in singlicate; n = 1.

A further experiment relates to ADCK4. The note with it: concentration: 1 μM, replicates: in singlicate; n = 1.
The next experiment relates to AKT1. The note with it: concentration: 1 μM, replicates: in singlicate; n = 1.
The test system of a further experiment is AKT2. The note with it: concentration: 1 μM, replicates: in singlicate; n = 1.
A further experiment concerns AKT3. The note with it: concentration: 1 μM, replicates: in singlicate; n = 1.
In the next experiment the test system is ALK. The note with it: concentration: 1 μM, replicates: in singlicate; n = 1.
Another experiment has as its system T2, AMPK-alpha1.
T2 construct: gene PRKAA1
The note with it: concentration: 1 μM, replicates: in singlicate; n = 1.

A further experiment deals with T3, AMPK-alpha2.
T3 construct: gene PRKAA2
The note with it: concentration: 1 μM, replicates: in singlicate; n = 1.

A further experiment has as its system ANKK1. The note with it: concentration: 1 μM, replicates: in singlicate; n = 1.
The subject of the next experiment is T4, ARK5.
T4 construct: gene NUAK1
To be noted: concentration: 1 μM, replicates: in singlicate; n = 1.

The test system of the next experiment is T5, ASK1.
T5 construct: gene MAP3K5
To be noted: concentration: 1 μM, replicates: in singlicate; n = 1.

The mark [1] stands for this setting: concentration: 1 μM, replicates: in singlicate.
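Further: KINOMEscan kinase panel screen.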

For the compound `Nc1ncnc2c1nc(-c1ccccc1)n2-c1ccccc1` [SKF-97293], the “%Inh” value in the experiment with AAK1 (setting [1]) is 0%; with ABL1-nonphosphorylated (setting [1]), 8%; in the experiment with ABL1-phosphorylated (setting [1]) it was 0%; in the experiment on ABL2 it was 2%; in the experiment on ACVR1B, 7%; in the experiment on ACVR1, 0%. The “%Inh” value is listed as 4% with ACVR2A; 0% in the experiment on ACVR2B; 14% in the experiment on ACVRL1; 11% with ADCK3; 0% with ADCK4; 2% in the experiment with AKT1. The “%Inh” value with AKT2 is listed as 3%; in the experiment on AKT3 it was 16%; in the experiment on ALK, 52%; in the experiment on AMPK-alpha1, 23%; in the experiment with AMPK-alpha2 it was 31%; in the experiment on ANKK1, 29%. Also, the “%Inh” value with ARK5 and with ASK1 was 0% throughout.
On to `O=C(Nc1n[nH]c2cc(-c3ccoc3)ccc12)C1CC1` [SB-738481], for which the “%Inh” value is given as 45% in the experiment with AAK1 (setting [1]); 25% with ABL1-nonphosphorylated (setting [1]); 0% in the experiment with ABL1-phosphorylated (setting [1]); 0% with ABL2; 0% with ACVR1B; 30% in the experiment with ACVR1. Further, the “%Inh” value is listed as 19% with ACVR2A; 46% in the experiment with ACVR2B; 0% with ACVRL1; 0% in the experiment with ADCK3; 0% with ADCK4; 0% in the experiment with AKT1. Also, the “%Inh” value is listed as 0% in the experiment on AKT2; 0% with AKT3; 0% in the experiment with ALK; 0% with AMPK-alpha1; 0% in the experiment with AMPK-alpha2; 23% in the experiment with ANKK1. For the same compound, the “%Inh” value in the experiment on ARK5 and in the experiment with ASK1 was 0% each time.
Regarding `c1ccc(-c2cnc3nccnn23)cc1` [AH20685], the “%Inh” value came out at 0% in the experiment with AAK1 (setting [1]); 0% with ABL1-nonphosphorylated (setting [1]); 0% in the experiment with ABL1-phosphorylated (setting [1]); 5% in the experiment on ABL2; 0% with ACVR1B; 17% with ACVR1. Besides, the “%Inh” value worked out at 0% in the experiment with ACVR2A; 0% in the experiment on ACVR2B; 0% in the experiment with ACVRL1; 0% in the experiment on ADCK3; 17% in the experiment with ADCK4; 0% in the experiment on AKT1. Besides, the “%Inh” value with AKT2 worked out at 0%; in the experiment with AKT3, 0%; in the experiment with ALK, 20%; in the experiment on AMPK-alpha1 it was 0%; with AMPK-alpha2, 0%; with ANKK1, 0%. Besides, the “%Inh” value with ARK5 and in the experiment on ASK1 was 0% in each case.
With `O=C(Nc1cccc(Oc2ccc3nc(NC(=O)C4CC4)cn3n2)c1)c1ccccc1C(F)(F)F`, the “%Inh” value in the experiment on AAK1 (setting [1]) turned out to be 45%; in the experiment on ABL1-nonphosphorylated (setting [1]), 100%; in the experiment with ABL1-phosphorylated (setting [1]), 90%; in the experiment with ABL2 it was 79%; in the experiment with ACVR1B, 0%; with ACVR1 it was 0%. Besides, the “%Inh” value is 16% in the experiment on ACVR2A; 34% in the experiment with ACVR2B; 0% in the experiment on ACVRL1; 3% with ADCK3; 12% with ADCK4; 0% in the experiment with AKT1. Besides, the “%Inh” value in the experiment with AKT2 turned out to be 0%; in the experiment on AKT3 it was 0%; with ALK it was 22%; with AMPK-alpha1, 0%; in the experiment with AMPK-alpha2, 3%; in the experiment on ANKK1, 1%. In addition, the “%Inh” value with ARK5 and in the experiment with ASK1 was 0% each time.
Consider `COCCOCCOc1cc2ncc3c4ccc(C#N)cc4[nH]c3c2cc1OC`, for which the “%Inh” value in the experiment on AAK1 (setting [1]) came out at 92.1%; with ABL1-nonphosphorylated (setting [1]), 70%; in the experiment with ABL1-phosphorylated (setting [1]) it was 53%; in the experiment on ABL2, 2%; with ACVR1B it was 0%; with ACVR1, 0%. Moreover, the “%Inh” value in the experiment with ACVR2A is 6%; in the experiment on ACVR2B it was 0%; in the experiment with ACVRL1, 0%; with ADCK3 it was 29%; in the experiment on ADCK4, 0%; with AKT1, 5%. For the same compound, the “%Inh” value with AKT2 is recorded as 0%; in the experiment with AKT3, 0%; in the experiment with ALK, 0%; in the experiment on AMPK-alpha1, 30%; with AMPK-alpha2, 1%; in the experiment with ANKK1 it was 63%. In addition, the results for the “%Inh” value in the experiment with ARK5 and in the experiment with ASK1 were 12% and 6%, respectively.
`CC(=O)N1CCN(c2ccc(Nc3nccc(-c4sc(C(C)C)nc4-c4cccc(NS(=O)(=O)c5cccc(Cl)c5)c4)n3)cn2)CC1` [GSK1660437]: the “%Inh” value in the experiment with AAK1 (setting [1]) came to 0%; in the experiment on ABL1-nonphosphorylated (setting [1]), 95.8%; with ABL1-phosphorylated (setting [1]), 35%; in the experiment with ABL2 it was 83%; in the experiment with ACVR1B it was 70%; in the experiment on ACVR1 it was 61%. Further, the “%Inh” value amounted to 29% in the experiment on ACVR2A; 72% with ACVR2B; 44% with ACVRL1; 73% with ADCK3; 72% in the experiment with ADCK4; 0% in the experiment with AKT1. Also, the “%Inh” value came out at 5% in the experiment with AKT2; 0% in the experiment on AKT3; 7% in the experiment with ALK; 48% in the experiment with AMPK-alpha1; 75% in the experiment on AMPK-alpha2; 7% with ANKK1. Also, the “%Inh” value in the experiment on ARK5 and in the experiment on ASK1 was 0% throughout.
Consider `CN1CCN(CCCNc2nccc(-c3c(-c4ccc(F)cc4)nn4cc(C(F)(F)F)ccc34)n2)CC1` [GW621581], for which the “%Inh” value in the experiment on AAK1 (setting [1]) is recorded as 1%; with ABL1-nonphosphorylated (setting [1]) it was 0%; in the experiment on ABL1-phosphorylated (setting [1]) it was 0%; with ABL2, 9%; in the experiment on ACVR1B, 83%; in the experiment on ACVR1, 40%. Further, the “%Inh” value with ACVR2A worked out at 0%; in the experiment with ACVR2B, 0%; in the experiment on ACVRL1 it was 26%; in the experiment with ADCK3, 70%; in the experiment on ADCK4, 97.1%; in the experiment with AKT1, 0%. The “%Inh” value in the experiment on AKT2 worked out at 0%; in the experiment on AKT3, 0%; in the experiment on ALK, 9%; with AMPK-alpha1, 0%; with AMPK-alpha2, 19%; in the experiment on ANKK1 it was 0%. Further, the “%Inh” value with ARK5 turned out to be 21%; with ASK1, 6%.
Consider `c1ccc(Oc2ccc(Nc3ccnc4cc(-c5ccc(CNCCN6CCOCC6)o5)ccc34)cc2)nc1` [GW567145], for which the “%Inh” value in the experiment on AAK1 (setting [1]) turned out to be 6%; with ABL1-nonphosphorylated (setting [1]), 78%; in the experiment with ABL1-phosphorylated (setting [1]) it was 12%; in the experiment on ABL2, 6%; in the experiment with ACVR1B, 0%; in the experiment with ACVR1, 8%. In addition, the “%Inh” value in the experiment with ACVR2A was 0%; in the experiment with ACVR2B, 14%; with ACVRL1, 0%; in the experiment with ADCK3, 2%; in the experiment on ADCK4, 31%; in the experiment on AKT1 it was 0%. Moreover, the “%Inh” value with AKT2 is 10%; in the experiment with AKT3 it was 0%; in the experiment with ALK, 0%; with AMPK-alpha1 it was 0%; in the experiment with AMPK-alpha2, 0%; with ANKK1, 34%. Further, the “%Inh” value with ARK5 came out at 44%; with ASK1, 0%.
Consider `CNC(=O)c1ccccc1Nc1nc(Nc2ccc(N3CCOCC3)cc2)ncc1Cl.Cl` [GSK1576028], for which the “%Inh” value in the experiment on AAK1 (1 µM) is on record as 89%; in the experiment with ABL1-nonphosphorylated (1 µM), 98.8%; in the experiment on ABL1-phosphorylated (1 µM) it was 99.6%; in the experiment on ABL2, 95.6%; in the experiment on ACVR1B it was 85%; with ACVR1 it was 95%. Further, the “%Inh” value with ACVR2A is 18%; in the experiment with ACVR2B, 43%; in the experiment on ACVRL1 it was 42%; in the experiment with ADCK3, 35%; with ADCK4, 44%; in the experiment with AKT1, 42%. In addition, the “%Inh” value with AKT2 stood at 62%; in the experiment with AKT3, 0%; in the experiment on ALK, 88%; in the experiment with AMPK-alpha1 it was 99.2%; in the experiment with AMPK-alpha2, 99.4%; with ANKK1 it was 12%. Also, the “%Inh” value in the experiment with ARK5 turned out to be 99.8%; in the experiment on ASK1 it was 0%.
